Screening results as filed in PubChem BioAssay.
HP1b binding inh: HP1-beta chromodomain-methylated histone interaction inhibition | hit rate 0.56% among 390,000 | P83916 | AlphaScreen HP1-beta / biotin-H3K9me3 peptide binding | Potency, µM (top dose mostly 114 µM), for inactives: at the top dose activity change, negative = inhibition, usual class: inhibitors; also: potency is read from the fitted curve at half-maximal effect; nearly all actives have a fitted effect of over 70% in size
Target sequence (P83916 whole entry, looked up): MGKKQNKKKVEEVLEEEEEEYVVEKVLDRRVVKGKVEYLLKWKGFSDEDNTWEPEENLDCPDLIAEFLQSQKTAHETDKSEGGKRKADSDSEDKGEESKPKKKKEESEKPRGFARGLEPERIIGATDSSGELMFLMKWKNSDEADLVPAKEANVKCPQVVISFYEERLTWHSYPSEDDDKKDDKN
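HP1-beta protein (50 nM final) preincubated 30 min at room temperature with biotinylated H3(1-18)K9me3 peptide (50 nM) in PBS pH 7.4, 0.01% Tween-20, then compound added for 30 min. AlphaScreen streptavidin donor/nickel chelate acceptor beads (10 ug/mL final), 30 min dark, luminescence read.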
Six1-Eya2 inh: blocks human Six1 binding to Eya2 | AID 651725 | activity change, % (no concentration beside the values) | hit rate 0.56% among 360,000 | AlphaScreen GST-Six1/His-Eya2 binding, biochemical; hits give low values | Q15475+O00167; in the data active = activity change below about -65%; inconclusive = mostly about -30% to -63%; also: % is scaled to controls: 0 for no effect and ±100 for the full control effect
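AlphaScreen luminescence read after one hour at 37 °C in darkness. Pin-transferred compounds met GST-Six1 and His-Eya2 protein (5X stock 250 nM/500 nM) plus glutathione donor and Ni-chelate acceptor beads (5X, 50 ug/mL).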
BAZ2B block: BAZ2B (human) inhibition; Q9UIF8; AlphaScreen BAZ2B-H3K14Ac peptide displacement; Potency, µM (series often up to 114 µM), for inactives: at the top dose activity change, negative = inhibition, usual class: inhibitors; hit rate 4.4% among 360,000; AID 504333; also: potency is read from the fitted curve at half-maximal effect; % is scaled to controls: 0 for no effect and ±100 for the full control effect; nearly all actives have a fitted effect of over 60% in size
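Complex of BAZ2B and biotin-H3K14Ac (50 nM apiece) forms over 30 min at RT, then faces library compounds up to 110 uM for another 30 min; AlphaScreen beads added, 20 min dark incubation, luminescence read.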
G9a inh: G9a (human) methyltransferase inhibition; Q96KQ7; G9a H3K9 monomethylation, AlphaScreen, 2 h; Potency, µM (highest dose often 102 µM), inactives show at the highest dose activity, negative = inhibition, usual class: inhibitors; hit rate 8.8% among 350,000; AID 504332; also: potency is read from the fitted curve at half-maximal effect; % is scaled to controls: 0 for no effect and ±100 for the full control effect; nearly all actives have a fitted effect of over 75% in size
Target sequence (Q96KQ7 913-1193 limits assumed): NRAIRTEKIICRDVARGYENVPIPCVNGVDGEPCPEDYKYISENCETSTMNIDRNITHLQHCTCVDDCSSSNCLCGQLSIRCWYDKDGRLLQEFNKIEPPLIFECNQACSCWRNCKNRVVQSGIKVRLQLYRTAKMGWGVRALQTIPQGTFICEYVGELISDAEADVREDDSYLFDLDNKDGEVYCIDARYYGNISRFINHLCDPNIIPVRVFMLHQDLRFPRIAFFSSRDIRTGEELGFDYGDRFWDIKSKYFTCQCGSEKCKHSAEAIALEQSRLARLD
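Quantitative HTS format: methyltransferase activity on a biotin-tagged H3K9 peptide is measured by AlphaScreen, using a rabbit anti-monomethyl-H3K9 antibody with streptavidin donor and anti-IgG acceptor beads. Final levels are 20 nM enzyme, 500 nM peptide, 20 uM SAM; 2 h RT.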
JMJD2A Tudor inh: blocks the human JMJD2A Tudor domain. AlphaScreen JMJD2A-Tudor / H3K4me3 peptide binding. Potency, µM (highest dose often 114 µM), for inactives: top-dose activity change, negative = inhibition, most hits filed as inhibitors. hit rate 4.4% among 390,000. AID 504339; also: potency is read from the fitted curve at half-maximal effect; % is scaled to controls: 0 for no effect and ±100 for the full control effect; nearly all actives have a fitted effect of over 50% in size
CtBP-E1A inh: CtBP/E1A binding inhibition. AlphaScreen GST-E1A/His-CtBP binding, 1536-well; hits give low values. activity change, % (test concentration not listed). hit rate 0.49% among 340,000. AID 651724; in the data active = activity change below about -65%; inconclusive = mostly about -30% to -63%; also: % is scaled to controls: 0 for no effect and ±100 for the full control effect
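Steps: dispense buffer (Tris pH 8.0, NaCl 300 mM, TCEP 1 mM, BSA, Tween 20); add 5X protein mix (GST-E1A, His-CtBP, 125 nM each); pin 23 nL compound; 2 h at 37 °C, dark; add 5X beads (50 ug/mL); 1 h; read.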
An asterisk follows results filed as active; [ ] = another dose, or the depositor's remark. A selection: hits, their analogues and other compounds. The true share with any hit is near 10%. Unless noted, calls follow the shape of the dose curve; as a rule, active = well fitted inhibition curve with a large enough effect; inconclusive = small, poorly fitted or top-dose-only effect; inactive = no such curve, though single readings can be large or run the other way.

Screening CC(C)Nc1oc(-c2cccc3ccccc23)nc1C#N returned HP1b binding inh -8%, Six1-Eya2 inh 13, BAZ2B block -34%, G9a inh 45µM*, JMJD2A Tudor inh 27% and CtBP-E1A inh -7.
Screening O=C1/C(=C/c2cccnc2)Oc2cc(OS(=O)(=O)c3ccc(Cl)cc3)ccc21 returned HP1b binding inh 14%, Six1-Eya2 inh 2, BAZ2B block inconclusive, G9a inh -17%, JMJD2A Tudor inh -15% and CtBP-E1A inh 8.
`CCc1ccc2oc(-c3ccc(C)c(NC(=O)c4cc([N+](=O)[O-])ccc4N4CCOCC4)c3)nc2c1` gave HP1b binding inh 17%, BAZ2B block -28%, G9a inh inconclusive and JMJD2A Tudor inh -18%.
`COc1cc(C(=O)N2CCN(Cc3ccccc3C(F)(F)F)CC2)cc(OC)c1OC` gave HP1b binding inh inconclusive, Six1-Eya2 inh -2, BAZ2B block 32µM*, G9a inh inconclusive, JMJD2A Tudor inh 20µM* and CtBP-E1A inh -5.
Screening CC(C)c1ccc(NS(=O)(=O)c2ccc(-n3cccn3)cc2)cc1 returned HP1b binding inh 46%, Six1-Eya2 inh 2, BAZ2B block -4%, JMJD2A Tudor inh -3% and CtBP-E1A inh 1.
Screening CC(C)(C)c1ccc(-c2n[nH]c(=S)n2/N=C/c2ccncc2)cc1 returned HP1b binding inh 7%, Six1-Eya2 inh -9, BAZ2B block -9%, G9a inh 2.5µM*, JMJD2A Tudor inh inconclusive and CtBP-E1A inh 0.
For O=C(Nc1ccc(CN2CCOCC2)cc1)c1ccc(-c2ccc(Cl)cc2Cl)o1 the results were HP1b binding inh 3%, Six1-Eya2 inh -13, BAZ2B block inconclusive, G9a inh 40µM*, JMJD2A Tudor inh -27% and CtBP-E1A inh -5.
CCN(CC)C(=O)Cn1c(=O)n(Cc2ccc(C(=O)NCc3ccccc3Cl)cc2)c(=O)c2ccccc21 was read as HP1b binding inh 27%, BAZ2B block -4%, G9a inh -36%[59 µM] and JMJD2A Tudor inh -4%.
`COc1cc(/C=C/c2cc(C(=O)O)c3ccccc3n2)cc(OC)c1O` gave HP1b binding inh 32%, Six1-Eya2 inh -5, BAZ2B block -36%, G9a inh -6%[59 µM], JMJD2A Tudor inh -8% and CtBP-E1A inh -3.
Screening CCN(C(=O)Cn1cc(C(=O)c2ccc(F)cc2)c(=O)c2ccc(C)nc21)c1cccc(C)c1 returned HP1b binding inh 5%, BAZ2B block 3%[57.1 µM], G9a inh -22%[59 µM] and JMJD2A Tudor inh -19%.
Screening CC(=O)N1CCN(C(=O)C(Cc2ccccc2)NC(=O)c2ccccc2)CC1 (centres undefined) returned HP1b binding inh 41%, Six1-Eya2 inh 8, BAZ2B block -1%, G9a inh 12%[12.7 µM] and JMJD2A Tudor inh 5%.
For CCC(COC(C)=O)Nc1nc2c([nH]1)c(=O)n(C)c(=O)n2C (centres undefined) the results were HP1b binding inh 32%, Six1-Eya2 inh -4, BAZ2B block 5%, JMJD2A Tudor inh -6% and CtBP-E1A inh 10.
Cc1ccc(-c2ccc(CCC(=O)O)n2NC(=O)c2cccs2)cc1 was read as HP1b binding inh 10%, Six1-Eya2 inh 1, BAZ2B block 11µM*, G9a inh inconclusive, JMJD2A Tudor inh -16% and CtBP-E1A inh -2.
COc1ccc(CC(=O)NCCc2sc(-c3ccc(Cl)cc3)nc2C)cc1OC was read as HP1b binding inh 17%[57 µM], BAZ2B block -7%, G9a inh 15%[59 µM] and JMJD2A Tudor inh -23%.
For COc1ccc(CNC(=O)CCc2c(C)c3cc4c(C)c(C)oc4cc3oc2=O)cc1 the results were HP1b binding inh -6%, BAZ2B block -13%, G9a inh -31%[59 µM] and JMJD2A Tudor inh -36%.
For COc1ccc(NC(=O)CN2CCCN(S(=O)(=O)c3ccc(Br)cc3)CC2)c(OC)c1 the results were HP1b binding inh 4%, BAZ2B block inconclusive, G9a inh inconclusive and JMJD2A Tudor inh -20%.
For CCS(=O)(=O)c1ncc(Cl)c(C(=O)Nc2ccc(S(=O)(=O)N3CCC(C)CC3)cc2)n1 the results were HP1b binding inh 3%[57 µM], Six1-Eya2 inh 20, BAZ2B block -27%[57.1 µM], G9a inh 45µM*, JMJD2A Tudor inh -30% and CtBP-E1A inh -3.
